Unmarked numbers belong to inactive results. Results filed as inconclusive are left out. Where a call stands in place of a potency, no number is given. Calls of active or inactive are those of the source. Unless noted, the call rests on the fitted dose curve; in most records, active means well fitted curve in the direction sought with a large enough effect in the repeat runs; inconclusive means weak or mixed curves; inactive means no such curve, though single readings can be large; an effect the other way counts as inactive or inconclusive.
Key:
[1] = qHTS assay to identify small molecule agonists of the hypoxia (HIF-1) signaling pathway (AID 1224846; active means well fitted activation curve with a large enough effect in the signal ratio in the repeat runs, not every such curve was filed as active; the % refers to the signal ratio); conditions: HRE-bla ME-180 cells, beta-lactamase ratio, 17 h; series mostly up to 76.8 µM
Procedure, shortened: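 HRE-bla ME-180 cells (beta-lactamase reporter under hypoxia response element) were plated at 2,000 cells/well in medium with 0.5% dialyzed FBS, rested 5 hrs, then given compounds in DMSO for 17 hrs at 37C, 5% CO2. Reporter induction was read with CCF4-AM FRET substrate.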

[2] = qHTS assay to identify small molecule antagonists of the estrogen related receptor (ERR) signaling pathway from Tox21 library (AID 1224848); conditions: ERR reporter cell line, luciferase antagonist mode, 18 h; series mostly up to 92.4 µM; further: nearly all actives have a fitted effect of over 50% in size; further: potency means the concentration at half of the fitted maximal effect
Procedure, shortened: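 ERR reporter cell line (from NTP) seeded 2,000 cells/well, rested 6 h at 37 C/5% CO2, then pin-dosed with compounds in DMSO. After 18 h at 37 C, ONE-Glo added; luminescence read after 30 min at room temperature.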

[3] = qHTS assay to identify small molecule agonists of the estrogen related receptor (ERR) signaling pathway from Tox21 library (AID 1224849; calls by dose curve; further: nearly all actives have a fitted effect of over 15% in size); conditions: ERR reporter cell line, ONE-Glo luciferase, 18 h; at 92.4 µM (top of the series) unless noted
Procedure, shortened: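 ERR reporter cell line (NTP) seeded, rested 6 h at 37 C/5% CO2, then pinned with Tox21 compounds in DMSO. After 18 h at 37 C, ONE-Glo luciferase luminescence was read following 30 min at room temperature.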

[4] = qHTS RealTime-Glo MT Cell Viability Assay in HepG2 cells - 24 hour (AID 1224867); conditions: RealTime-Glo luminescence; series mostly up to 76.8 µM; further: nearly all actives have a fitted effect of over 50% in size; further: potency means the concentration at half of the fitted maximal effect
Procedure, shortened: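 Luminescence read-out: viable HepG2 cells reduce a prosubstrate to a NanoLuc substrate, giving a signal proportional to live cell number. Reads taken at 0, 8, 16, 24, 32 and 40 h of compound exposure at 37 C.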

[5] = qHTS RealTime-Glo MT Cell Viability Assay in HEK293 cells - 32 hour (AID 1224868); conditions: RealTime-Glo luminescence; series mostly up to 76.8 µM; further: nearly all actives have a fitted effect of over 50% in size; further: potency means the concentration at half of the fitted maximal effect
Procedure, shortened: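 Nonlytic real-time viability readout: viable cells convert prosubstrate to NanoLuc substrate, giving luminescence proportional to live cell number. HEK293, 600 cells/well, compound added after 5 h, continuous culture at 37 C.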

[6] = qHTS RealTime-Glo MT Cell Viability Assay in HepG2 cells - 40 hour (AID 1224870); conditions: RealTime-Glo luminescence; series mostly up to 76.8 µM; further: nearly all actives have a fitted effect of over 50% in size; further: potency means the concentration at half of the fitted maximal effect
Procedure, shortened: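 HepG2 cells (600/well) mixed with RealTime-Glo MT reagent, settled 5 h at 37 C/5% CO2 before compound addition. Nonlytic NanoLuc luminescence from viable-cell prosubstrate reduction read repeatedly during 40 h treatment at 37 C.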

[7] = qHTS assay to identify small molecule agonists of H2AX (AID 1224845; active means well fitted activation curve with a large enough effect in the signal ratio in the repeat runs, not every such curve was filed as active; the % refers to the signal ratio); conditions: CHO-K1 phospho-H2AX Ser139 HTRF, 3 h; series mostly up to 154 µM
Procedure, shortened: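 Wild-type CHO-K1 cells, plated overnight, exposed 3hr at 37C to 15 concentrations (0.76% DMSO final). Lysed, then HTRF anti-pH2AX (S139) cryptate and anti-H2AX-d2 antibodies, 24 hr room temperature; 665/620 nm emission read.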

[8] = A CellTox Green Cytotoxicity Assay to monitor cytotoxicity in HEK293 cells - 0 hour (AID 1224869); conditions: CellTox Green fluorescence; series mostly up to 76.8 µM; further: nearly all actives have a fitted effect of over 50% in size
Procedure, shortened: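 HEK293 cells premixed with CellTox Green dye were seeded at 600 cells/well and left 5 h at 37 C/5% CO2 before pin transfer of 23 nL compound in DMSO. Fluorescence from dye bound to dead-cell DNA was read during 40 h treatment.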

[9] = qHTS assay to identify small molecule agonists of H2AX - cell viability counter screen (AID 1224847; calls by dose curve; further: nearly all actives have a fitted effect of over 30% in size; further: potency means the concentration at half of the fitted maximal effect); conditions: CHO-K1 viability, CellTiter-Glo luminescence, 3 h; series mostly up to 154 µM
Procedure, shortened: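 Quantitative HTS viability measurement: CHO-K1 wild-type cells in serum (10% FBS) medium, short 3 hr drug exposure at 37C with 0.76% DMSO, CellTiter-Glo luminescent detection.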

| SMILES | Potency [1] | Potency [2] | activity change, positive = activation [3] | Potency [4] | Potency [5] | Potency [6] | Potency [7] | Potency [8] | Potency [9] |
| --- | --- | --- | --- | --- | --- | --- | --- | --- | --- |
| Oc1ccc2[nH]cc(CCCCN3CC=C(c4ccccc4)CC3)c2c1 | inactive | 29.8 µM (active) | -32.1% [at 42.5 µM] | inactive | 23.9 µM (active) | inactive |  |  |  |
| CCCCON=O | inactive | inactive |  | inactive | inactive | inactive | inactive | inactive |  |
| O=S1(=O)OCC2C(CO1)C1(Cl)C(Cl)=C(Cl)C2(Cl)C1(Cl)Cl (stereo not given) | inactive |  |  |  | 21.9 µM (active) |  | inactive | inactive |  |
| Cc1cccc(Cc2cnc[nH]2)c1C |  |  |  | inactive | inactive | inactive |  | inactive |  |
| CSC(C)(C)/C=N/O | inactive |  |  | inactive | inactive | inactive | inactive | inactive |  |
| O=[N+]([O-])C(Br)Br |  | inactive | 5.44% | inactive |  |  | inactive | inactive | inactive |
| Clc1ccc(C(Cl)(Cl)Cl)cc1Cl |  |  |  |  | 33.9 µM (active) |  |  | inactive | inactive |
| CC(C)c1c(CN(C)C(C)Cc2ccccc2)n(C)n(-c2ccccc2)c1=O (stereo not given) | inactive |  |  | inactive |  | inactive | inactive | inactive | inactive |
| N#Cc1sc2c(=O)c3ccccc3c(=O)c=2sc1C#N |  | 61.1 µM (active) | -74.5% | 11 µM (active) |  | 11 µM (active) |  | inactive | 101 µM (active) |
| O=C(Nc1ccc(F)cc1F)c1cccnc1Oc1cccc(C(F)(F)F)c1 | inactive | inactive | 5% | inactive | inactive | inactive |  |  |  |
| CO/N=C(\C(=O)OC)c1ccccc1CO/N=C(\C)c1cccc(C(F)(F)F)c1 |  |  |  | inactive | 12.3 µM (active) | inactive | inactive | inactive | 2.01 µM (active) |
| C[C@@H]1CC2=CC(=O)CC[C@@H]2[C@H]2CC[C@@]3(C)[C@@H](CC[C@]3(C)O)[C@@H]21 |  | 23.7 µM (active) |  | inactive |  | inactive | inactive |  | inactive |
